The results in this text go back to PubChem BioAssay (EPA / NIEHS).

A short description of assay [1]: ATG_GLI_CIS: Attagene CIS-FACTORIAL HepG2 Assay for human Zinc Finger Protein GLI1 (AID 2282945). The settings on record: HepG2, Attagene cis-factorial reporter mRNA, GLI element; actives raise or lower the signal. In short, it runs like this: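 HepG2 cells transiently transfected with cis-promoter multiplexed reporter units report endogenous transcription factor activity. After 24 h chemical exposure, reporter mRNA was quantified by RT-PCR, 6-FAM labelling, HpaI digestion and capillary electrophoresis, with bidirectional fitting against DMSO.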

Assay [2] can be described thus: ATG_GRE_CIS: Attagene CIS-FACTORIAL HepG2 Assay for human Glucocorticoid Response Elements (GRE) (AID 2282947). The settings on record: HepG2 GRE cis-reporter, Attagene multiplex mRNA; actives raise or lower the signal. In short, it runs like this: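 Cells (HepG2) bearing transfected cis-promoter reporter transcription units were treated with chemical for 24 hours. Reporter mRNA was measured via RT-PCR with capillary electrophoresis, and activity was fitted in both directions relative to DMSO.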

Assay [3] in a line: ATG_ISRE_CIS: Attagene CIS-FACTORIAL HepG2 Assay for human Interferon Regulatory Factor 1 (IRF1) binding to an Interferon-Stimulated Response Element (ISRE) (AID 2282948). The following applies: HepG2 ISRE cis-reporter (Attagene), mRNA transcription readout; actives raise or lower the signal. In short, it runs like this:
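Read-out: fluorescent RT-PCR products resolved by capillary electrophoresis, reporting endogenous transcription factor activity via ISRE-driven reporter mRNA in transfected HepG2 cells dosed for 24 h; gain or loss fitted relative to DMSO.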

A short description of assay [4]: ATG_M_32_CIS: Attagene CIS-FACTORIAL HepG2 Assay for M32 Transcription Factor (Internal Marker) (AID 2282949).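 Also: background control marker of the multiplexed CIS panel rather than a real target.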 The settings on record: HepG2 Attagene cis-factorial M32 reporter, mRNA; actives raise or lower the signal. In a few lines: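 HepG2 transfectants (cis-regulated reporter transcription units) dosed 24 h. Reporter mRNA by RT-PCR plus CE, analysed as gain or loss relative to DMSO.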

A short description of assay [5]: ATG_M_06_CIS: Attagene CIS-FACTORIAL HepG2 Assay for M06 Transcription Factor (Internal Marker) (AID 2282950). The settings on record: HepG2 Attagene CIS-FACTORIAL M06 internal marker reporter; actives raise or lower the signal. In a few lines:
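Cells (HepG2, transiently carrying cis-driven reporter units) receive chemical for 24 h before RNA isolation. Reporter cDNA is PCR-amplified, FAM-labelled by primer extension, HpaI-digested and sized on a capillary analyser.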

Assay [6] addresses Hypoxia-inducible factor 1-alpha (Homo sapiens) (UniProt Q16665). The experiment in a line: ATG_HIF1a_CIS: Attagene CIS-FACTORIAL HepG2 Assay for human Hypoxia Inducible Factor 1 (HIF1A) (AID 2282951). The settings on record: HepG2 Attagene cis-factorial HIF1a reporter transcription; actives raise or lower the signal. In short, it runs like this: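 After 24 h chemical exposure of reporter-transfected HepG2 cells, reporter cDNA was PCR-amplified, labelled by 6-FAM primer extension (2 min 95 C, 20 s 68 C, 10 min 72 C), HpaI-cut (2 h, 37 C) and analysed by CE.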

The target of assay [7] is Hepatocyte nuclear factor 6 (Homo sapiens) (UniProt Q9UBC0). Description: ATG_HNF6_CIS: Attagene CIS-FACTORIAL HepG2 Assay for human Hepatocyte Nuclear Factor 6 (HNF6) (AID 2282952). The following applies: HepG2 Attagene cis-factorial HNF6 reporter transcription; actives raise or lower the signal. In short, it runs like this:
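First, HepG2 cells were transfected with the multiplexed cis reporter library and dosed with chemical for 24 h. Next, RNA was reverse-transcribed, PCR-amplified and fluorescently labelled. Finally, HpaI-digested fragments were read by capillary electrophoresis.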

Assay [8] is described as follows: ATG_MRE_CIS: Attagene CIS-FACTORIAL HepG2 Assay for human Metal Responsive Element (MRE) (AID 2282954). The settings on record: HepG2 MRE cis-reporter transcription, Attagene multiplex; actives raise or lower the signal. In a few lines:
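Cells were transfected with cis-promoter reporter transcription units, then dosed for 24 h. RNA was reverse-transcribed, amplified, fluorescently labelled and resolved by capillary electrophoresis, and activity was fitted in both directions relative to DMSO.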

Assay [9] addresses Heat shock factor protein 1 (Homo sapiens) (UniProt Q00613). The experiment in a line: ATG_HSE_CIS: Attagene CIS-FACTORIAL HepG2 Assay for human Heat Shock Transcription Factor 1 (HSE) (AID 2282953). The following applies: HepG2 HSE cis-reporter, Attagene RNA transcription; actives raise or lower the signal. In a few lines: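 Liver-derived HepG2 cells carry transiently introduced multiple reporter units governed by cis promoters. Reporter RNA measured 24 h post-dose through reverse transcription, PCR amplification, fluorescent labelling and capillary electrophoresis, normalised to DMSO.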

The source made the active and inactive calls. The calls were made as follows: active = hit-call score of the fitted dose curve at least 0.9, where 1 is the maximum; inactive = score below 0.9.

Sequence of Hepatocyte nuclear factor 6 (Homo sapiens) (Q9UBC0 whole entry, looked up, the tested form may be a part): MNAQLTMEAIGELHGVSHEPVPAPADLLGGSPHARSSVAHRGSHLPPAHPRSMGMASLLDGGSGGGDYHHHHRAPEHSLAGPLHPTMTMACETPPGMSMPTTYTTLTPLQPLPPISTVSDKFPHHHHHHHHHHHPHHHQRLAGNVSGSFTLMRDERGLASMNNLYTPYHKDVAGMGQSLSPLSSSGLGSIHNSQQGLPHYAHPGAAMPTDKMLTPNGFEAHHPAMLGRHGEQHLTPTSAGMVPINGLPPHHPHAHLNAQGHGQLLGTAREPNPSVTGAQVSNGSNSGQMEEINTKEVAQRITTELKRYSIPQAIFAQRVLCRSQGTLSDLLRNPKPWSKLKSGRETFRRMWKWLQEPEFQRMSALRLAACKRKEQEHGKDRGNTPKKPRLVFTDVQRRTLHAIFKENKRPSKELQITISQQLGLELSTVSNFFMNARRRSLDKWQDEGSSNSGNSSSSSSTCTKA
Sequence of Heat shock factor protein 1 (Homo sapiens) (Q00613 whole entry, looked up): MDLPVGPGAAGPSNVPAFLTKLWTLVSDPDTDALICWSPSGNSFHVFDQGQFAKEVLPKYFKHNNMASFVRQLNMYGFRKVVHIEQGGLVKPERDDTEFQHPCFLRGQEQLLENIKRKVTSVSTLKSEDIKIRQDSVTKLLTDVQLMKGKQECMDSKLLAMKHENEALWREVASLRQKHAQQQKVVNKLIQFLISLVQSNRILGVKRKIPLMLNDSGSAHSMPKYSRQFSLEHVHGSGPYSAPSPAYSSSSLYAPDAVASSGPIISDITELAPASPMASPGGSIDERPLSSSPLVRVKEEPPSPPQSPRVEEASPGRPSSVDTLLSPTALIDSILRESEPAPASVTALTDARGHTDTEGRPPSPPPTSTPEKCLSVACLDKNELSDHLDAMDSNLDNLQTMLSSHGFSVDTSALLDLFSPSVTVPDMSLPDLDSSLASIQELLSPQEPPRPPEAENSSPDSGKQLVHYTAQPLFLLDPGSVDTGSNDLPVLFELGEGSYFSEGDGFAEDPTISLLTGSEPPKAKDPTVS
Sequence of Hypoxia-inducible factor 1-alpha (Homo sapiens) (Q16665 whole entry, looked up): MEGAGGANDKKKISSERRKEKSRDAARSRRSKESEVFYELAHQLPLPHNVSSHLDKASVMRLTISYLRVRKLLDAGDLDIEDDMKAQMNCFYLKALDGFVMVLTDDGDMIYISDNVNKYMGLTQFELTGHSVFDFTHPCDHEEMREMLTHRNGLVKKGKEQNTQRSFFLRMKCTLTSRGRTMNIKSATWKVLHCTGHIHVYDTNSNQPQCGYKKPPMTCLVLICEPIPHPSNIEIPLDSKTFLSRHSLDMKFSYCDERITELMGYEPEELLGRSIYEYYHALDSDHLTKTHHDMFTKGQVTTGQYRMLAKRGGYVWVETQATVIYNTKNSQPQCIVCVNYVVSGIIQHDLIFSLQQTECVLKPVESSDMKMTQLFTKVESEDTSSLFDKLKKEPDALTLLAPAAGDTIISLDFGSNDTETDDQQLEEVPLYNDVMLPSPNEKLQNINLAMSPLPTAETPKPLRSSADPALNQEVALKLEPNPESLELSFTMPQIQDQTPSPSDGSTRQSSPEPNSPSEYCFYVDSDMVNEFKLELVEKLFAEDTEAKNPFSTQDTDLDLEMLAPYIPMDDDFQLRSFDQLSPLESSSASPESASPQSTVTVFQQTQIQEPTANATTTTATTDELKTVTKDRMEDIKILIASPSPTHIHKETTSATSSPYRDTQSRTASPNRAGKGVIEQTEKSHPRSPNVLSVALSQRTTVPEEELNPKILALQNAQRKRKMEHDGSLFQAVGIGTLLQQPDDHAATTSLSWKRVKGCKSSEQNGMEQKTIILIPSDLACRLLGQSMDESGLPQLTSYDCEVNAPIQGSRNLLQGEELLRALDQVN

On to `CC(=O)Nc1ccc(N=Nc2cc(C)ccc2O)cc1`, for which the call in assay [1], in assay [2], in assay [3], in assay [4], in assay [5] and in assay [6] was inactive. Also, the compound was called inactive in assay [7]. Also, the AC50 (as a rule, the concentration at which the activity in the assay is half-maximal) in assay [8] is 27.6 µM (active).

`CCCCCC=O`: the compound was called inactive in [1], in assay [3], in assay [4], in [5], in assay [6] and in assay [7]. In assay [9], the outcome was inactive.

In the case of `CC(C)c1ccccc1N`, the outcome in assay [1], in assay [2], in assay [3], in assay [4], in [5] and in assay [6] was inactive. The outcome in [7] and in assay [9] was inactive.

For `Nc1ccc(Oc2cccc(Oc3ccc(N)cc3)c2)cc1`, the AC50 was 178 µM (active) in assay [1]; 181 µM (active) in [2]; 24.7 µM (active) in assay [3]; 137 µM (active) in assay [4]; 26.9 µM (active) in [6]; 160 µM (active) in assay [9]. The compound was classed as inactive in [5] and in assay [7].

Take `C1COCCN1`: the outcome in assay [1], in assay [3], in assay [4], in assay [5], in assay [6] and in [7] was inactive. Also, the result in assay [8] was inactive.

For the compound `O=C(CC(=O)C(F)(F)C(F)(F)F)C(F)(F)F`, the compound was classed as inactive in assay [1], in assay [2], in [3], in assay [4], in assay [5] and in [6]. Also, the compound was classed as inactive in [7] and in assay [8].

On to `OC[C@@H](O)[C@@H](O)[C@H](O)[C@@H](O)CO`, for which the outcome in assay [1], in assay [3], in assay [4], in [5], in assay [6] and in assay [7] was inactive. Besides, the call in assay [9] was inactive.

As for `Cc1cc(C)cc(O)c1`, the result in assay [1], in assay [2], in assay [3], in assay [4], in assay [5] and in assay [6] was inactive. Also, the compound was called inactive in assay [7] and in assay [8].

As to `Nc1ccc(S(=O)(=O)Nc2nccs2)cc1`, the compound was classed as inactive in assay [1], in assay [2], in assay [3], in assay [4], in [5] and in assay [7]. Besides, in assay [8], the outcome was inactive.

On to `CO[Si](OC)(c1ccccc1)c1ccccc1`, for which the outcome in assay [1], in assay [2], in assay [3], in assay [4], in assay [5] and in assay [6] was inactive. The compound was classed as inactive in assay [7] and in [9].

As for `COC(=O)C1CCC(C(=O)OC)CC1` (centres undefined), the result in [1], in [3], in [4], in [5], in assay [6] and in assay [7] was inactive. Also, the outcome in assay [8] was inactive.

On to `O=C(O)C(F)(F)C(F)(F)F`, for which the compound was called inactive in assay [1], in assay [2], in assay [3], in assay [4], in [5] and in [6]. For the same compound, the compound was classed as inactive in [7] and in assay [9].

Consider `C=CC/C=C/C/C=C/C/C=C/C`, for which the compound was called inactive in assay [1], in [2], in assay [3], in assay [4], in assay [5] and in assay [6]. The compound was called inactive in [7], in assay [9] and in assay [8].

Turning to `O=S(=O)(O)c1ccc2ccccc2c1`, the call in assay [1], in assay [3], in assay [4], in [5], in assay [6] and in [7] was inactive. Besides, the result in [9] and in assay [8] was inactive.

`FC(F)(F)C(F)(F)C(F)(F)C(F)(F)C(F)(F)C(F)(F)CCS`: the result in assay [1], in assay [2], in [3], in [4], in assay [5] and in assay [6] was inactive. In addition, the outcome in [7] and in assay [8] was inactive.

`CCCCCCCCC(F)(F)C(F)(F)C(F)(F)C(F)(F)C(F)(F)C(F)(F)F`: the compound was classed as inactive in [1], in assay [2], in [3], in assay [4], in [5] and in assay [6]. For the same compound, the compound was classed as inactive in assay [7], in assay [9] and in assay [8].

For `CCCCOc1ccc(N)cc1`, the call in assay [1], in [2], in assay [3], in [4], in assay [5] and in assay [6] was inactive. The outcome in assay [7] and in assay [9] was inactive.

As to `OCC(F)(F)C(F)(F)C(F)(F)C(F)F`, the compound was classed as inactive in assay [1], in assay [2], in assay [3], in [4], in assay [5] and in assay [6]. Moreover, the outcome in assay [7] and in [8] was inactive.

For `C=C(C)C(=O)OCC(F)(F)C(F)(F)C(F)(F)F`, the result in assay [1], in assay [2], in [3], in assay [4], in assay [5] and in assay [6] was inactive. Further, the compound was classed as inactive in assay [7], in [9] and in assay [8].

Turning to `FC(F)(F)C(F)(F)C(F)(F)C(F)(F)C(F)(F)CCI`, the call in assay [1], in [2], in [3], in [4], in assay [5] and in [6] was inactive. For the same compound, the compound was classed as inactive in [7], in assay [9] and in [8].

For the compound `FC(F)(I)C(F)(F)C(F)(F)C(F)(F)I`, the compound was called inactive in [1], in assay [2], in assay [3], in [4], in assay [5] and in [6]. The result in [7] and in assay [9] was inactive.

`C=CC(=O)OCC(F)(F)C(F)(F)C(F)(F)C(F)(F)COC(=O)C=C`: the AC50 in assay [1] is 81.1 µM (active); in assay [3] it was 61.4 µM (active); in assay [6], 33.8 µM (active); in assay [7], 60.3 µM (active); in [9] it was 79 µM (active); in assay [8], 56.7 µM (active). Also, the compound was called inactive in assay [2], in assay [4] and in [5].

`CCCCCCS`: the call in [1], in assay [2], in [4], in [5], in [6] and in assay [7] was inactive. The compound was classed as inactive in assay [9] and in assay [8]. Further, the half-maximal activity concentration (AC50) in [3] was 133 µM (active).

Take `FC(F)(F)C(F)(F)C(F)(F)C(F)(F)CCI`: the outcome in [1], in assay [2], in [3], in assay [4], in assay [5] and in [6] was inactive. In addition, the compound was called inactive in assay [7] and in assay [8].

With `Nc1cc(Cl)c(N)c(Cl)c1`, the compound was classed as inactive in assay [1], in [2], in [3], in assay [4], in assay [5] and in assay [6]. For the same compound, the compound was classed as inactive in [7] and in assay [9].

As for `C=CC(F)(F)C(F)(F)C(F)(F)C(F)(F)C(F)(F)C(F)(F)C(F)(F)C(F)(F)C=C`, the result in [1], in [2], in [3], in [4], in assay [5] and in [6] was inactive. Besides, the outcome in assay [7], in assay [9] and in [8] was inactive.

As to `CC(C)(C)C(=O)CC(=O)C(F)(F)C(F)(F)C(F)(F)F`, the compound was called inactive in assay [1], in [2], in [3], in [4], in [5] and in assay [6]. For the same compound, the outcome in assay [7], in assay [9] and in assay [8] was inactive.
